SMILES strings stand for the structures. About 83,000 compounds went through this panel and 20% of them were active in at least one assay; those are over-represented in the sample as a whole.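 Plates (96-well) were seeded with cells, treated with compound at one concentration, and incubated for 48 hours before percent growth was determined.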 Activity calls are given as the source filed them. Rule for the calls: active = growth percent below 10; inactive = the rest.

The values below come from PubChem BioAssay (NCI).

In the first assay the test system is UACC-257 melanoma. The assay is described as follows: NCI-60 one-dose screen, 48 h (100 = growth as untreated, 0 = no growth, -100 = all killed). The conditions noted are these: 10 µM unless noted.
In the case of `CC1=C(C(=O)c2ccccc2)C(c2ccc(-n3cncn3)cc2)n2c(nc3ccccc32)N1` (centres undefined), the growth is 89.1% (inactive). Still for that read-out and setting: in the case of `CN(C)CCCNC(=O)c1cc(NC(=O)c2cc(NC(=O)c3ccc(C#Cc4ccccc4)cc3)cn2C)cn1C` it was 43.8% (inactive); in that of `COc1cccc(/C=C/c2nc3ccccc3c(=O)n2CC(=O)Nc2ccc(Cl)cc2)c1`, 92.3% (inactive).

The next assay has as its system M14 melanoma. The description is as above. Particulars: 10 µM unless noted.
For the compound `COC(=O)C[C@](O)(CCCC(C)(C)O)C(=O)O[C@H]1C(OC)=C[C@@]23CCCN2CCc2cc4c(cc2[C@@H]13)OCO4`, the growth is -71.4% (active).

Consider `COc1cc(/C=C2\C(=N)N=C(SCc3nc4ccccc4[nH]3)NC2=O)ccc1O`, for which the growth is 95.4% (inactive).

In the case of `N/C(=N\N=C\c1ccc([N+](=O)[O-])cc1)c1c(N)nc(=S)[nH]c1-c1ccc(Cl)cc1Cl`, the growth is 102% (inactive).

Turning to `CC1(c2cc3cc(Cl)ccc3oc2=O)NC(=O)c2c(/C=C/C(=O)OC3CC4CCC3(C)C4(C)C)cccc2N1` (centres undefined), the growth was 69.6% (inactive). The same measure, in the same setting: in the case of `O=C(N=Nc1c(O)[nH]c2ccc(Cl)cc12)c1ccc2nc(-c3ccccc3)[nH]c2c1` it was 68.6% (inactive); in that of `O=C(O)c1cccc(-c2ccc(/C=N/NC(=O)c3[nH]c4ccc(Br)cc4c3-c3ccccc3)o2)c1`, 65.9% (inactive). Still for that read-out and setting: in the case of `CC1(C)CC[C@]2(C(=O)Nc3ccccc3)CC[C@]3(C)C(=CCC4[C@@]5(C)C[C@@H](O)[C@H](O)[C@@](C)(CO)C5CC[C@]43C)C2C1` (some centres undefined) it was 56.1% (inactive); in that of `O=c1[nH]c2ccccc2cc1CSc1cccc(Nc2nccc(-c3ccc4ccccc4c3)n2)c1`, 86.7% (inactive); in that of `Clc1cccc(N/N=C/c2c[nH]c3ccc(Br)cc23)n1`, 15.2% (inactive). For `CSc1ccc(NC(=O)c2ccc3nnn(/C(C#N)=C/c4ccccn4)c3c2)cc1`, the growth was -89.7% (active). Still for that read-out and setting: in the case of `Cc1c(C(=O)NNC(=O)c2ccc(Cl)cc2)nnn1-c1ccc(Cl)cc1` it was 93.6% (inactive); in that of `CN(C)c1nc(NCCNS(=O)(=O)c2ccc(C(=O)/C=C/c3ccc(F)cc3)cc2)nc(Nc2ccc(F)cc2)n1`, -83% (active).

As for `CNC(=O)c1cc(Oc2ccc3nc(NC(=O)Nc4cccc(OC(F)(F)F)c4)sc3c2)ccn1`, the growth is 44.8% (inactive). As for `CC(C)(C)OC(=O)/C=C/c1cccc2c1C(=O)NC(C)(c1cc3cc(Cl)ccc3oc1=O)N2` (centres undefined), the growth was 49.3% (inactive). The same measure, in the same setting: the result for `Cc1ccc(C2CC(c3ccc(S(=O)(=O)NCCNc4nc(Nc5ccc(F)cc5)nc(N(C)C)n4)cc3)=Nc3c(N)nc(N)nc3N2)cc1` (centres undefined) reads 41.5% (inactive); that for `CC1=C(C(=O)OC(C)C)C(c2cccc(O)c2)NC(=S)N1` (centres undefined), 109% (inactive).

`C[C@H](Nc1nc(NCCc2ccccc2)nc2ccccc12)c1ccccc1`: the growth was -84.5% (active).

With `COc1ccc(-c2c(Nn3cnnn3)no[n+]2[O-])cc1`, the growth is 59.9% (inactive).

On to `Cn1cc(NC(=O)c2cc(NC(=O)c3ccc(C#Cc4ccccc4)cc3)cn2C)cc1C(=O)NCCCN1CCOCC1`, for which the growth was -86.4% (active).

For the compound `COc1cc(NC(=O)c2cccc(C3CCc4c(cc(OC)c(OC)c4OC)O3)c2)cc(OC)c1OC` (centres undefined), the growth is 22.2% (inactive).

On to `COc1ccc(-c2nnc3ccc(N/N=C/c4ccc(C)cc4)nn23)cc1`, for which the growth is 83.5% (inactive). On to `Cc1ccc(-n2c(-c3cc4ccccc4nc3Cl)noc2=O)cc1`, for which the growth was 72.7% (inactive).

On to `CC(=O)Oc1ccccc1C(=O)[Se]CC(=O)Nc1cccc(C(F)(F)F)c1`, for which the growth is -37.4% (active). Still for that read-out and setting: in the case of `N#Cc1c(-c2ccccc2Cl)cc(-c2ccc3ccccc3c2)[nH]c1=O` it was 25.1% (inactive); in that of `CCCCNC(=S)Nc1ccc(OCc2nc3ccccc3[nH]2)cc1`, 55.1% (inactive); in that of `COc1ccc(-c2nc3cc(C)ccc3n2CC(=O)N=Nc2c(O)[nH]c3ccccc23)cc1`, -71.5% (active). On the same count and under the same terms, in the case of `COc1ccc(-c2nc3ccc(C(=O)NN4C(=O)c5ccc([N+](=O)[O-])cc5C4=O)cc3[nH]2)cc1` it was 93.7% (inactive); in that of `O=c1oc2ccccc2cc1-c1csc(N=Nc2c(O)[nH]c3ccc(Cl)cc23)n1`, 109% (inactive). On the same count and under the same terms, in the case of `CN(C)c1ccnc(CNCCSC2(c3ccccc3)c3ccccc3C=Cc3ccccc32)c1` it was -80.8% (active); in that of `COc1cc2c(c(OC)c1OC)C(=O)CC(c1cccc(NC(=O)c3cc(NC(=O)[C@@H](N)CO)ccc3C)c1)O2` (some centres undefined), 119% (inactive); in that of `COc1ccc(C(=O)/C=C/c2c(F)cccc2Cl)cc1S(N)(=O)=O`, -59.4% (active).
